The text below walks through data of PubChem BioAssay AID1578 (Sanford-Burnham Center for Chemical Genomics, 2009).

By inhibition is commonly meant the relative decrease from the control value, in per cent.

The campaign covered roughly 290,000 compounds. About 3,000 (1%) were called active. This is one part of a sample in which actives are shown more often than they occur. Values without a mark were called inactive. Rule as the data show it: active = inhibition mostly above about 36% (no sharp cut-off); inactive = mostly below about 34%.

The test can be described thus: inhibition of NOD1-driven NF-kB reporter – cell-based, luminescence, uHTS, primary screen (AID 1578).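 Also: HEK-293T reporter cells stimulated with the NOD1 agonist gamma-tri-DAP.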 The conditions noted are these: NOD1-driven NF-kB luciferase reporter cells, at 4 µM, active compounds read high. (In general: A reporter such as luciferase makes a cellular process visible.)
As for `CCN(C(=O)COC(=O)/C=C/c1cccc([N+](=O)[O-])c1)c1ccccc1`, the inhibition was -31.8%.
Regarding `CC(=O)/C(C(=N)N1CCN(c2cccc(Cl)c2)CC1)=C(\C)O`, the inhibition was 24.8%.
For `O=C(N/N=C/c1ccccn1)c1ccc(NC(=O)c2cccc([N+](=O)[O-])c2)cc1`, the inhibition was -22.2%.
Regarding `O=C(NCC(=O)N1CC(O)CC1C(=O)N1CC(O)CC1C(=O)OCc1ccccc1)OCc1ccccc1` (configuration not stated), the inhibition was -13.7%.
For `CC(=O)N1CCN(c2ccccc2NC(=O)c2ccc(C#N)cc2F)CC1`, the inhibition was 2.6%.
For `COc1ccccc1N1CCN(C(=O)C2CC=CCC2C(=O)O)CC1` (configuration not stated), the inhibition is -7.7%.
As for `C/C(=N\NC(N)=O)c1cccc(Cl)c1`, the figure is 29%; as for `CC1CCN(CC2C(=O)O[C@@H]3C[C@@]4(C)CCC[C@H](C)C4=C[C@H]23)CC(C)(C)C1` (some centres not stated), 15.4%.
With `O=C(NCC1CCCO1)c1ccc(Oc2ccc([N+](=O)[O-])cc2Cl)cc1` (configuration not stated), the inhibition is 13.6%.
For `O=C(CSc1c(F)c(F)cc(F)c1F)Nc1ccc(C2SCCS2)cc1`, the inhibition is -7.2%.
Turning to `Cc1cc(C)c2cc(CN(CCO)Cc3nnnn3Cc3ccccc3)c(=O)[nH]c2c1`, the inhibition was -12.5%.
`Cc1cccc(Nc2ccc3nonc3c2[N+](=O)[O-])c1C`: the inhibition was -9.3%.
As for `CCOC(=O)CNC(=O)CSc1ncnc2c1cnn2-c1ccccc1`, the inhibition was -10.2%.
With `CNC(=O)Cc1csc2ccc(Cl)cc12`, the inhibition is -7.2%.
As to `COC(=O)C1=C(C)Nc2c(c(=O)n(C)c(=O)n2C)C1c1cccnc1` (configuration not stated), the inhibition is -10.6%.
On to `CCC(C(=O)O)N1C(=O)C2CCCCC2C1=O` (configuration not stated), for which the inhibition is 4.4%.
For `Cc1nn(-c2nc3ccccc3[nH]2)c(=O)c2ccccc12`, the inhibition was 94.4% (active).
Regarding `O=C(NCCOc1ccccc1)C1CCC(=O)N(CCCN2CCOCC2)C1` (configuration not stated), the inhibition was -28.6%.
For `COc1ccc2c(c1)sc1nc(-c3ccccc3)cn12`, the inhibition was 34.4% (active).
As to `CCc1cc2c(=O)[nH]c(Cc3ccccc3)nc2s1`, the inhibition was 0.4%.
With `CCOC(=O)C(=Cc1c[nH]c2ccc(S(=O)(=O)N(C)C)cc12)C(=O)OCC`, the inhibition was 43.9% (active).
Take `Cc1ccc(N2CCN(C(=O)c3cccs3)CC2)cc1C`: the inhibition was 1.8%.
Take `Cc1cc(C(=O)COC(=O)c2ccc3c(c2)OCO3)c(C)n1Cc1cccs1`: the inhibition was -27.2%.
As to `Nc1c(N2CCCC2)c2ccccc2oc1=O`, the inhibition was -10.9%.
As to `O=[N+]([O-])c1cc2c(cc1/C=N/Nc1nc(Nc3ccccc3)nc(N3CCCCC3)n1)OCO2`, the inhibition is -23%.
With `COc1cc(O)cc2cc3c(c(O)c12)C(=O)CC(C)(O)O3` (configuration not stated), the inhibition is 51.8% (active).
Consider `CC(C)Oc1ccc(Cc2n[nH]c(=S)n2Cc2ccccc2)cc1Cl`, for which the inhibition was -44.3%.
As to `CCC(=O)Nc1ccc(Cl)c(NC(=O)c2c(OC)cccc2OC)c1`, the inhibition was 7%.
As for `Cc1cc(Cl)cc(C)c1OCCNCc1ccccc1`, the figure is -43.1%; as for `CCn1c(=N)n(CC(O)c2ccco2)c2ccccc21` (configuration not stated), 11%.
As for `CC(=O)c1ccccc1N(C(=O)c1ccco1)C(C(=O)NC1CCCC1)c1ccc(C)cc1` (configuration not stated), the figure is -11.2%; as for `CCCc1nnc(NC(=O)Cn2c(=O)oc3cc(Br)ccc32)s1`, -17.9%; as for `Cc1cnc(CN(C)Cc2nc(Cc3cccc(C(F)(F)F)c3)no2)[nH]1`, -15.7%.
Regarding `Cc1nc2c(c(=O)n1Cc1ccccc1Cl)c1nc3ccccc3nc1n2Cc1ccco1`, the inhibition was 17.8%.
With `CC(NC(=O)C1CC=CCC1C(=O)O)C1CC2CCC1C2` (configuration not stated), the inhibition is -30.7%.
Under `OCCN1CCN(c2nc(-c3ccccc3)c3cc(Br)ccc3n2)CC1` stands -12.3%.
In the case of `COc1ccc(CCNC(=O)C(=O)NCC2OCCN2C(=O)c2ccc(Cl)cc2)cc1OC` (configuration not stated), the inhibition was -3.4%.
`N#C/C(=C\c1ccccc1[N+](=O)[O-])C(=O)NCc1ccccc1`: the inhibition is -5%.
Regarding `Cc1ccc(NC(=O)COC(=O)C(NS(=O)(=O)c2ccc(Cl)cc2)C(C)O)c(Br)c1` (configuration not stated), the inhibition was -22.2%.
As for `COc1ccc(-c2coc3c(C)c4oc(=O)c(CCC(=O)O)c(C)c4cc23)cc1`, the figure is 10.4%.
With `Cc1cccc(NC(=S)N=Nc2c(O)[nH]c3ccccc23)c1`, the inhibition was -18.3%.
Take `CC(C)c1ccc(NC(=O)COC(=O)CCC(=O)c2cccs2)cc1`: the inhibition is 5.4%.
`CCc1ccc(NC(=S)N2CCN(S(=O)(=O)c3ccccc3)CC2)cc1`: the inhibition was -13.5%.
For `COCc1c(C(=O)OCC(=O)c2c(N)n(CC(C)C)c(=O)n(C)c2=O)oc2ccccc12`, the inhibition was 32%.
As for `Cc1nn(CCC#N)c(N)c1C1(O)C(=O)Nc2c(Cl)cc(Cl)cc21` (configuration not stated), the figure is -6.9%.
For the molecule `COc1ccc(C(=O)/C=C/c2cccc(OCc3ccccc3)c2)cc1CSCC(=O)O`, the inhibition was 11.8%.
Consider `CC(=O)Oc1ccc(/C=C(\NC(=O)c2ccco2)C(=O)Nc2ccc(C(C)=O)cc2)cc1`, for which the inhibition was -31.3%.
Under `COC(=O)c1oc2ccccc2c1-n1cccc1` stands -6%; under `CNC(=S)N/N=C/c1cn(Cc2ccc(F)cc2)c2ccccc12`, -6.2%; under `O=C(O)c1ccc2cc[nH]c2c1`, 7%.
Take `O=C(CCC(=O)Nc1cc(C(F)(F)F)ccc1Cl)N/N=C\c1cc([N+](=O)[O-])ccc1O`: the inhibition was 3%.
Take `COc1ccc(-c2cc(C(=O)N3CCN(S(=O)(=O)c4ccccc4)CC3)[nH]n2)cc1`: the inhibition is 4.3%.
On to `COc1ccccc1NC(=O)CCCN1C(=O)C(c2ccccc2)Oc2cccnc21` (configuration not stated), for which the inhibition is -2.8%.
On to `COc1ccccc1OCc1n[nH]c(=S)n1Cc1ccccc1`, for which the inhibition is -18.7%.
Under `O=C(Nc1ccc(OCC(F)(F)C(F)F)cc1)c1ccncc1` stands -18.2%; under `O=S(=O)(Nc1nc2ccccc2nc1Nc1cccc(S(=O)(=O)N2CCCCC2)c1)c1ccccc1`, 98.4% (active).
With `Cc1sc(NC(=O)CCl)c(C(=O)c2ccccc2)c1C`, the inhibition was 60.9% (active).
On to `CN1CCN(CCCNc2c(C=O)c(=O)[nH]c3ccccc23)CC1`, for which the inhibition is -5.5%.
Take `O=c1cc(N2CCN(c3ccc(F)cc3)CC2)[nH]c(=O)n1Cc1ccc(F)cc1`: the inhibition was -13%.
As to `Cc1cccc(N2CCN(C(=O)c3ccc4nc(-c5ccco5)c(-c5ccco5)nc4c3)CC2C)c1` (configuration not stated), the inhibition was 60.5% (active).
`CCN1CCN(C(c2cccs2)C(C)NC(=O)C(=O)N2CCCCC2)CC1` (configuration not stated): the inhibition is -23.8%.
As for `CSc1ccc(NC(=O)Nc2cccn(Cc3ccccc3)c2=O)cc1`, the figure is 46.6%.
